This assay can be described thus: p53 small molecule agonists, cell-based qHTS assay with human liver microsomes (AID 1963577).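 Further: p53 response element beta-lactamase reporter cells with liver microsomes plus NADPH.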 Put shortly: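 Metabolically competent format: test substances, human liver microsomes and NADPH (both 0.5 mg/mL final) incubated with p53RE-bla cells 16 h at 37 C. Beta-lactamase reporter signal then quantified by fluorescence.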
(Quantitative high-throughput screening tests each substance at several concentrations.)

Molecules are shown by their SMILES. Inconclusive results are not listed. Entries that show only a call come without a potency. Calls of active or inactive are those of the source. The call rests on the fitted dose curve. Bridge positions count the residues as written; N and C are the ends. Square brackets hold non-standard residues; d marks the D form. Peptide text beside a SMILES is read from it. hArg = N=C(N)NCCCC[C@H](N)C(=O)O; Mpa = O=C(O)CCS

In the case of `CCCCNCCCC`, the Potency entry is “inactive”. `Nc1nc(N)c2nc(CNc3ccc(C(=O)N[C@@H](CCC(=O)O)C(=O)O)cc3)cnc2n1`: the Potency result was “inactive”. As for `COc1nccnc1CC(C)C`, the Potency entry was “inactive”. As for `c1ccc(C[n+]2cccc3ccccc32)cc1`, the Potency entry was “inactive”. Turning to `O=C(/C=C/c1ccc(O)c(O)c1)O[C@@H]1C[C@@](OC(=O)/C=C/c2ccc(O)c(O)c2)(C(=O)O)C[C@@H](O)[C@@H]1O`, the Potency entry is “inactive”. The same measure for `O=C(O)CCCl`: “inactive”; for `C=CC(=O)OCC(C)OCC(C)OCC(C)OC(=O)C=C` (stereo not given): “inactive”.

For `CC(=O)Oc1ccc(C2(c3ccc(OC(C)=O)cc3)Oc3ccccc3NC2=O)cc1`, the Potency entry is “inactive”. For `CC1=CCCC(C)(C)C12CCC(C)O2` (stereo not given), the Potency result is “inactive”. On to `Cc1cc(C)c(C)c(C)c1`, for which the Potency result was “inactive”. Regarding `CC[C@]1(O)C[C@H]2CN(CCc3c([nH]c4ccccc34)[C@@](C(=O)OC)(c3cc4c(cc3OC)N(C=O)[C@H]3[C@@](O)(C(=O)OC)[C@H](OC(C)=O)[C@]5(CC)C=CCN6CC[C@]43[C@@H]65)C2)C1`, the Potency result was “inactive”. Consider `C[Si](C)(C)C`, for which the Potency result was “inactive”. As for `Nc1ccc(N)c2ccccc12`, the Potency entry was “inactive”. In the case of `CC(C)C[C@H](NC(=O)[C@H](Cc1ccccc1)NC(=O)c1cnccn1)B(O)O`, the Potency entry was “inactive”. The same measure for `CCc1c(C)[nH]c2c1C(=O)C(CN1CCOCC1)CC2` (stereo not given): “inactive”; for `Cc1ccc(O)c(C(=O)c2ccccc2)c1`: “inactive”; for `O=C(Cl)c1cc(Cl)cc(Cl)c1`: “inactive”. In the case of `Nc1ccc(F)cc1F`, the Potency entry is “inactive”. For the compound `CCCCCCNC(=O)n1cc(F)c(=O)[nH]c1=O`, the Potency entry is “inactive”. Take `NC(=O)[C@@H]1CSSCCC(=O)N[C@@H](CCCCN=C(N)N)C(=O)NCC(=O)N[C@@H](CC(=O)O)C(=O)N[C@@H](Cc2c[nH]c3ccccc23)C(=O)N2CCC[C@H]2C(=O)N1` ([Mpa][hArg]GDWPC-NH2; disulfide 1-7): the Potency entry was “inactive”. As to `CCOc1ccc(O)cc1`, the Potency result was “inactive”. For `CNC(=S)NN`, the Potency entry was “inactive”.

Consider `Cc1cc(CCN2CCN(c3nsc4ccccc34)CC2)cc2c1NC(=O)CC2(C)C`, for which the Potency result was “inactive”. Consider `COC(=O)Nc1nc2ccc(C(=O)C3CC3)cc2[nH]1`, for which the Potency entry is “inactive”.

For the compound `O=C[C@@H](O)[C@H](O)[C@H](O)CO`, the Potency result is “inactive”. On to `O=S(=O)(O)c1cc(I)c(O)c2ncccc12`, for which the Potency result was “inactive”.

Turning to `CCCc1ccccc1O`, the Potency result was “inactive”. Regarding `Cc1cc(C2CCCCC2)n(O)c(=O)c1`, the Potency result is “inactive”.

As for `COc1cc(NS(=O)(=O)c2ccc(N)cc2)nc(C)n1`, the Potency result is “inactive”. As to `CC[N+](C)(CC)CC`, the Potency result is “inactive”. For `CCCCNC1CC(C)(C)NC(C)(C)C1`, the Potency result is “inactive”.

For the compound `O=C(O)Cc1cc(I)c(Oc2cc(I)c(O)c(I)c2)c(I)c1`, the Potency result is “inactive”. On to `O=C1c2ccccc2-c2ccccc21`, for which the Potency result is “inactive”. On to `COC(=O)c1ccc(C(=O)O)cc1`, for which the Potency result was “inactive”. In the case of `CCCCN(CCN(CCCC)C(=O)N1CCOCC1)C(=O)N1CCOCC1`, the Potency result was “inactive”.

The values are drawn from PubChem BioAssay (Tox21).
